From PubChem BioAssay
Rows were chosen to be rich in hits. Some 2.5% of all compounds tested hit in one or more screens of this group.
Mcl1 Noxa PPI: Mcl-1/Noxa interaction inhibition; TR-FRET Mcl-1/Noxa peptide binding, 2 h; AID 1022; Q07820; inhibition, % at 21.7 µM; 1.5% of 220,000 active;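 active = compounds that cut the protein-peptide binding signal by more than 50% relative to plate controls in a single-dose test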;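 note: His-tagged Mcl-1 with rhodamine Noxa BH3 peptide and terbium anti-His antibody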
Target sequence (Q07820 whole entry, looked up): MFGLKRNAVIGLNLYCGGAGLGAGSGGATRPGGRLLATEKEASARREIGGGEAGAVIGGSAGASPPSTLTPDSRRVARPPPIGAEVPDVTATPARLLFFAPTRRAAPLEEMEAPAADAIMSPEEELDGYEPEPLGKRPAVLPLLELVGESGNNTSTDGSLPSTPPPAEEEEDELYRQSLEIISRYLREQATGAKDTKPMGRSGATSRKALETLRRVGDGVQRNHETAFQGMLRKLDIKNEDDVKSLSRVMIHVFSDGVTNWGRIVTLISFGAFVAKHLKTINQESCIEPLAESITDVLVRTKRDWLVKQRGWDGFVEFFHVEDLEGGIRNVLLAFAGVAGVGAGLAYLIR
Mcl1 Bid PPI: Mcl-1/Bid interaction inhibition; inhibition, % at 21.7 µM; 0.97% of 220,000 active; TR-FRET Mcl-1/Bid-Dy647 peptide binding, 1536-well; Q07820;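 active = compounds that cut the binding signal by more than half at the single screening dose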;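 note: His-tagged Mcl-1 with europium anti-His antibody binding Bid BH3 peptide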
MCL1 BIM primary: inhibitors of human MCL1 binding to BIM-BH3 peptide | inhibition, % at 10.9 µM | AID 2057 | 0.68% of 320,000 active | Q07820 | GST-MCL1 / FITC-Bim-BH3 fluorescence polarization;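 active = inhibition above the mean inhibition of all tested compounds plus 3 SD, set per campaign, cut at about 40% in these data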;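 note: higher means more loss of mP so more displacement of Bim peptide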
Mcl-1 Bim block: human Bim-Mcl-1 interaction inhibition; Bead-based flow cytometry, Bim peptide-Mcl-1 binding; AID 1009; inhibition, % at 10 µM; 0.1% of 190,000 active; in the data active = inhibition above about 40%
14-3-3 Bad PPI: disrupts binding of bovine 14-3-3 zeta to phospho-Bad peptide | inhibition, % at 21.7 µM | TR-FRET 14-3-3zeta/Dy647-pBad peptide displacement, 1 h | P63103 | 0.71% of 220,000 active | AID 781;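 active = inhibition above about 70%, limit read from the data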
Target sequence (P63103 whole entry, looked up): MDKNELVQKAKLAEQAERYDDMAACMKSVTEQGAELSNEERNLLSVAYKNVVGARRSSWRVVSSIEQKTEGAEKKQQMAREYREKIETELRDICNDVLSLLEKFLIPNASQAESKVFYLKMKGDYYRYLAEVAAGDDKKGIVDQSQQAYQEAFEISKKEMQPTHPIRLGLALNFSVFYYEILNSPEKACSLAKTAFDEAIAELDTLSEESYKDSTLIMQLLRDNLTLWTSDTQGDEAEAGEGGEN
A number is an active result; – = inactive; · = no result shown; [ ] = another dose, or the depositor's remark.

SMILES	Mcl1 Noxa PPI	Mcl1 Bid PPI	MCL1 BIM primary	Mcl-1 Bim block	14-3-3 Bad PPI
Cc1cc(/C(N)=N/OC(=O)c2ccc(Cl)cc2)no1	–	–	–	·	70
Cc1ccc2[nH]c3c(NCc4ccco4)ncnc3c2c1	55	–	–	–	–
COc1cc(/C=C2\SC(=Nc3ccccc3)N(Cc3ccco3)C2=O)ccc1OC(C)C(=O)O (configuration not stated)	–	–	–	–	–
CC1(c2cccc(Br)c2)NC(=O)N(CC(=O)Nc2cccnc2Cl)C1=O (configuration not stated)	·	·	–	·	·
O=C(Nc1ccc(F)cc1)c1ccc(-n2ccnc2)nc1	–	–	–	–	86.4
Cc1c(C(=O)N2CC(C)OC(C)C2)sc2nc(-c3ccc(F)cc3)cn12 (configuration not stated)	–	–	–	–	–
CCOc1ccc(-c2csc(/C(C#N)=C\c3ccc(O)c([N+](=O)[O-])c3)n2)cc1	56.0	–	–	–	–
Cc1cc(/C=C2\SC(=S)NC2=O)c(C)n1-c1ccccc1	–	–	–	·	–
CC1CC(C)CN(CCOc2ccccc2-c2ccccc2)C1 (configuration not stated)	–	57	–	–	–
COc1ccccc1CNC(=O)CSc1ccsc1[N+](=O)[O-]	–	–	–	–	–
Cc1ccc(-n2cc(CN3CCCN(C=O)CC3)c(-c3ccc(F)cc3)n2)cc1	–	–	–	–	–
COc1ccc2c(c1)S/C(=C\C(=O)c1ccncc1)N2C	65.9	–	–	–	–
CCCCCC(=O)NNC(=S)NC(C)=O	–	–	–	–	–
CCOC(=O)C1=NN(c2ccc(C)cc2)CC1C(=O)OC (configuration not stated)	–	–	–	–	–
COCCCNC(=O)CN1C(=O)/C(=C/c2ccccc2C)Sc2ccccc21	–	–	–	–	–
O=C(N=Nc1c(O)[nH]c2ccc([N+](=O)[O-])cc12)c1cc(-c2ccccc2Cl)nc2ccccc12	77	96	–	–	94[fluorescence artefact?]
CC(=O)c1ccc(S(=O)(=O)N2CCn3cccc3C2C)cc1 (configuration not stated)	·	·	41.7	·	·
CC(C)CCn1nnnc1C(c1ccc(F)cc1)N1CCN(C(=O)c2ccco2)CC1 (configuration not stated)	–	–	–	–	83
Clc1cccc(Cl)c1CON/C=N/c1ncnc2sccc12	–	87.2	–	–	–
CCn1c(=S)sc2nc(C)sc21	·	·	–	·	·
Fc1ccccc1-c1nc2ccccc2[nH]1	–	–	–	–	–
c1ccc2c(c1)oc1c(Nc3ccc4c(c3)OCCO4)ncnc12	–	–	–	–	76[fluorescence artefact?]
C#CCOCCOCCOCCNc1nc(N2CCN(C(=O)[C@H](CCCCN)n3cc(C(N)CC(C)C)nn3)CC2)nc(N2CCN(C(=O)[C@H](CCC(=O)O)n3cc(C(N)[C@H](C)CC)nn3)CC2)n1 (some centres not stated)	–	82	–	–	–
CC(C)OC(=O)Cn1cnc2ccc(Br)cc2c1=O	107	–	–	–	–
O=C1c2ccccc2C(=O)c2c1cccc2N1CCCC1	–	–	–	–	–
SMILES	Mcl1 Noxa PPI	Mcl1 Bid PPI	MCL1 BIM primary	Mcl-1 Bim block	14-3-3 Bad PPI
Nc1nc(NC(=O)c2cccs2)nn1-c1ccccc1	–	–	–	–	82
Nc1ccc(-c2nc3ccc(C(=O)O)cc3s2)cc1	57.3	–	–	–	–
CC1c2cccn2CCN1S(=O)(=O)c1ccc(F)cc1 (configuration not stated)	·	·	–	·	·
COC(=O)c1ccc(NC(=O)c2ccccc2N(C)S(=O)(=O)c2ccccc2)cc1	–	98.1	–	–	–
COc1cccc(NC(=O)CN2CCSc3ccccc32)c1	–	–	–	–	–
COc1cc(/C=N/Nc2ccc(C(=O)O)cc2)ccc1O	63	–	–	–	–
O=C(N/N=C/c1ccccc1)c1ccco1	–	–	–	·	–
CN1c2cccc3cccc(c23)N(C)C1c1cccs1	–	–	–	–	–
Oc1ccccc1Nc1nc(NCc2ccccc2)c2ccccc2n1	59	–	–	–	–
O=C(NCCc1c[nH]c2ccccc12)c1ccc(Cl)cc1	·	·	–	·	·
O=C(c1ccco1)N1CCN(C(c2ccc(F)cc2)c2nnnn2Cc2cccs2)CC1 (configuration not stated)	–	62	–	–	90
Cc1cc(C)n(-c2ncnc3sc4c(c23)CCCC4)n1	–	–	–	–	–
CCc1nc(Nc2ccc3c(c2)OCCO3)c2oc3ccccc3c2n1	–	–	–	–	86
CCN(CCNC(=O)CN1CCN(Cc2ccc(Cl)cc2)C1=O)c1ccccc1	–	87.4	–	–	–
CCCc1nc(-c2cc3ccccc3[nH]c2=O)no1	–	–	–	·	96.0
CCSc1nnc(NC(=O)C(Cc2ccccc2)n2cccc2)s1 (configuration not stated)	–	64	–	–	–
CC(=O)Nc1ccc(OCCOc2ccc(/C=C3/C(=N)N4C=CSC4=NC3=O)cc2)cc1	–	–	–	–	–
C=CCn1c(=S)[nH]c2sc3c(c2c1=O)CCC3	56	–	·	–	–
COC(=O)c1c(SCc2cccc3ccccc23)nc(=O)[nH]c1C	–	–	–	·	–
CC(=O)c1sc(N/N=C\c2cccc(Br)c2)nc1C	50.6	–	–	–	–
O=C(NCc1cccnc1)/C(=C/c1ccc(-c2cccc(Cl)c2)o1)S(=O)(=O)c1ccccc1	–	56.9	–	–	–
CCCCCc1ccc(OCCC[n+]2ccccc2)c(CCCCC)c1	–	–	–	·	–
O=C(O)CNC(=O)/C(=C/c1ccco1)NC(=O)/C=C/c1ccccc1	–	–	–	–	–
C#CCOCCOCCOCCNc1nc(N2CCN(C(=O)[C@H]([C@@H](C)CC)n3cc([C@@H](N)CO)nn3)CC2)nc(N2CCN(C(=O)[C@H]([C@@H](C)CC)n3cc([C@@H](N)CO)nn3)CC2)n1	–	–	·	·	–
COc1ccc(/C=N/NC(=O)c2ccc(NC(C)=O)cc2)cc1COc1ccc(F)cc1F	·	·	–	·	·
SMILES	Mcl1 Noxa PPI	Mcl1 Bid PPI	MCL1 BIM primary	Mcl-1 Bim block	14-3-3 Bad PPI
CCC1(CC)C(=O)C2=C3C1[C@H](C(=O)OC)CC(C(=O)OC)C[C@H]3n1c(=O)n(C)c(=O)n1[C@H]2C (some centres not stated)	·	·	–	·	·
Cn1c(/N=C/c2c(O)ccc3ccccc23)nc2ccccc21	–	56	–	–	–
COC(=O)/C=C1/SC(=Nc2ccc(C)cc2C)NC1=O	–	98	–	–	–
CCn1c(C)cc(C=C2C(=O)c3ccccc3C2=O)c1C	–	–	·	–	–
O=C(O)c1ccc(N/N=C/c2ccc(OC(=O)c3cccc(Cl)c3)cc2)cc1	92	–	–	·	–
Cc1cccc(C)c1NC(=O)N1C2CCC1CC(O)(c1cccnc1)C2 (configuration not stated)	53.0	–	–	–	–
O=C(Oc1ccc(/C=N/Nc2ccccc2)cc1)c1ccccc1	–	–	–	–	–
CCOC(=O)C1=C(Cc2ccc(C)cc2)C(=O)c2ccccc2C1=O	66.7	–	–	–	–
CC1N(C)c2cccc3cccc(c23)N1C	63	–	–	–	–
CN(C)c1ccc(NC(=O)c2ccc([N+](=O)[O-])cc2Cl)cc1	74	–	–	–	–
